Screens (PubChem)
TGFb SMAD3 inh = TGF-b pathway inhibition; AID 588855; Potency, µM (titrated, usually from 46.1 µM), hits mostly inhibitors; HepG2 CAGA-GFP TGF-b/SMAD3 reporter, GFP fluorescence, 18 h; TGF-beta stimulated, 500 pg/mL final; 1.2% of 410,000 active; note: nearly all actives have a fitted effect of over 65% in size
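Smad-responsive CAGA-GFP expression was quantified in HEPG2 cells exposed to compounds and 500 pg/mL final TGF-beta for 18 h at 37 degrees C; unstimulated wells defined full inhibition.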
ATXN viability = cell viability loss in ATXN counter-screen; S2 cells (HEK-293 line with an ATXN2-luciferase reporter) viability, CellTiter-Fluor protease fluorescence, 24 h; Potency, µM (titrated, usually from 56.7 µM), usual class: cytotoxic; 0.49% of 400,000 active; AID 651635; note: nearly all actives have a fitted effect of over 40% in size
ATXN2 expr inh = reduces ATXN2 reporter expression in HEK-293 cells; HEK-293 ATXN2-luciferase reporter, luminescence, 24 h; Potency, µM (titrated, usually from 57 µM), usual class: inhibitors; AID 1745845; 0.72% of 360,000 active; note: nearly all actives have a fitted effect of over 55% in size
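qHTS (up to 57 uM final) was run with 24 h compound exposure of reporter cells at 37 °C. Each well was multiplexed: SteadyGlo luminescence measured ATXN2-luciferase expression after a fluorogenic Gly-Phe-AFC viability readout (25 uM final).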
D3 ag = activates the human D3 dopamine receptor | P35462 | 0.58% of 410,000 active | max activation, % | D3R DiscoveRx beta-arrestin cells, luminescence, 90 min; in the data active = max activation above about 30%
Target sequence (P35462 whole entry, looked up): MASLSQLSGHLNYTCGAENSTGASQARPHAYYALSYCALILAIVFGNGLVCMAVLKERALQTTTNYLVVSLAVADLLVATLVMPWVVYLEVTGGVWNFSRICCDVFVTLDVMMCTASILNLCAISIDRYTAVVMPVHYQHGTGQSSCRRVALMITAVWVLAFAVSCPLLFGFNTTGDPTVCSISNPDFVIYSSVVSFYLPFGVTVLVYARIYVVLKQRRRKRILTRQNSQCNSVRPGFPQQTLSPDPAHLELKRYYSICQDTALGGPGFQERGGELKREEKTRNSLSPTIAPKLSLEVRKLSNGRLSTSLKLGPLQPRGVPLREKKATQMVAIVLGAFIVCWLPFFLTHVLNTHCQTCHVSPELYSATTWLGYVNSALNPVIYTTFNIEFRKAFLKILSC
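Agonist-mode cell screen: cells plated at 1500/well and incubated overnight at 37 °C, then exposed to library compounds for 90 min at 37 °C. Detection reagent was added for 30–60 min at room temperature, and luminescence was read.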
DRD3 antagonist = antagonists of human D3 dopamine receptor; AID 652054; P35462; 2.5% of 360,000 active; D3R cells, DiscoveRx beta-arrestin luminescence, antagonist mode; hits give low values; max response, negative = inhibition, %; in the data active = max response below about -50%; inconclusive = no clear call, values can overlap the other calls
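Cells expressing the human receptor were seeded at 1500 cells/well, incubated overnight at 37 degrees C in 5% CO2, then exposed to library compounds with dopamine controls for 90 minutes at 37 degrees C before luminescent detection.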
HepG2 viability = HepG2 cytotoxicity, counter-screen for TGF-b inhibitors; 0.76% of 410,000 active; HepG2 CAGA-GFP viability, ATP luminescence, 18 h; Potency, µM (top dose mostly 46.1 µM), hits mostly cytotoxic
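HepG2 CAGA-GFP cells (1000/well, DMEM with 1% FBS) received compound, then TGF-beta at 500 pg/mL final, and were incubated 18 hours at 37 degrees C. Viability was read by CellTiter-Glo luminescence. Media-only wells were set as complete cell-killing and DMSO as no toxicity.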
Of the large screens only hits and unclear results are named; the others gave an inactive call. The list is not random: actives were taken first. Their share in the collection is about 4.8%. Unless noted, calls come from the whole dose curve; as a rule, active = well fitted curve in the direction sought with a large enough effect; inconclusive = small, poorly fitted or top-dose-only effect, or another doubt; inactive = no such curve, though single readings can be large; an effect the other way counts as inactive or inconclusive.

Cc1ccc(S(=O)(=O)c2cn(C)c3cc(N4CCCCCC4)c(F)cc3c2=O)cc1	none (no result: ATXN viability, ATXN2 expr inh, DRD3 antagonist)
COc1ccccc1-c1nnc2sc(COc3ccc(Cl)cc3)nn12	ATXN2 expr inh inconclusive, DRD3 antagonist -52
COc1ccc(NC(=O)COC(=O)COc2cccc3c2OC(C)(C)C3)cc1	none
CCC[C@@H](CN1CCC[C@H]1CN1C(N)=NC[C@H]1CC(C)C)N1C[C@@H](Cc2ccccc2)N(CCc2ccc(Cl)c(Cl)c2)C1=N	none
Cc1ccc2nc(-c3ccc(NS(=O)(=O)c4c(C)n(C)c(=O)n(C)c4=O)cc3)sc2c1	TGFb SMAD3 inh inconclusive (no result: ATXN viability, ATXN2 expr inh)
CCC(C)NC(=O)Cn1c(=O)n(Cc2ccc(C(=O)NCc3ccc(C)cc3)cc2)c(=O)c2ccccc21 (stereo unspecified)	none (no result: DRD3 antagonist)
Cc1ccc(CSc2nc(=O)c3c(C)cc(C)nc3n2C2CC2)cc1	TGFb SMAD3 inh inconclusive (no result: ATXN viability, ATXN2 expr inh, DRD3 antagonist)
Cc1ccc(CN2CCN(C3CCCC3)C(CCO)C2)s1 (stereo unspecified)	TGFb SMAD3 inh inconclusive, DRD3 antagonist -51.1
OCC1(Cc2ccccc2)CCCN(Cc2c[nH]c3ccccc23)C1 (stereo unspecified)	DRD3 antagonist -56.6
Cc1nc(SCC(=O)N2CCCCCC2)c2c(=O)n(C)c(=O)n(CC(C)C)c2n1	TGFb SMAD3 inh 16µM (no result: ATXN2 expr inh)
Cn1nc([N+](=O)[O-])c(C(C#N)c2ccccn2)c(Cl)c1=O (stereo unspecified)	TGFb SMAD3 inh inconclusive, ATXN viability inconclusive, DRD3 antagonist inconclusive, HepG2 viability 13µM (no result: ATXN2 expr inh)
NCCCNCCCCNC(=O)C(O)NC(=O)CCCCCCN=C(N)N (stereo unspecified)	none (no result: TGFb SMAD3 inh, ATXN2 expr inh, DRD3 antagonist, HepG2 viability)
O=S(=O)(Nc1ccc(Nc2ccccc2)cc1)c1ccc(F)cc1	TGFb SMAD3 inh inconclusive, DRD3 antagonist inconclusive
CCCCCCCCn1c2c(c(=N)c3ccccc31)CCC2	TGFb SMAD3 inh inconclusive, ATXN viability inconclusive, ATXN2 expr inh 7.5µM
Cc1ccc(-n2cc(CNCCc3ncc(C)[nH]3)c(-c3ccc(F)cc3)n2)cc1	TGFb SMAD3 inh inconclusive, ATXN viability inconclusive, ATXN2 expr inh 25µM
C[C@H]1CCCCO[C@H](CN(C)C(=O)C2CCCCC2)[C@@H](C)CN([C@@H](C)CO)C(=O)c2cc(NC(=O)NC3CCCCC3)ccc2O1	ATXN viability 25µM
Cc1cc2nc(N3CCC(NC(C)c4nc(-c5ccccn5)no4)CC3)nc(C)c2cc1C (stereo unspecified)	none (no result: TGFb SMAD3 inh, ATXN2 expr inh, D3 ag, DRD3 antagonist, HepG2 viability)
CCc1cccc(NC(=O)Cn2c(=O)n3nc(-c4cccc(F)c4)nc3c3ccccc32)c1	none (no result: DRD3 antagonist)
O=c1[nH]c(CN2CCN(c3ccccc3)CC2)nc2scc(-c3ccccc3)c12	D3 ag 108
CC(C)Oc1ccc(CNC(=O)CN2C(=O)CCn3nc(-c4cn(C)c5ccccc45)cc32)cc1	TGFb SMAD3 inh inconclusive (no result: DRD3 antagonist)
O=c1[nH]nc(Cc2ccc(-c3cccc(Cl)c3)o2)c2ccccc12	DRD3 antagonist -61
CCN1CCC(N(Cc2ccc3c(c2)OCO3)C(=O)Nc2cc(Cl)ccc2C(=O)OC)CC1	TGFb SMAD3 inh inconclusive, ATXN viability 15.8µM, ATXN2 expr inh 25.1µM (no result: DRD3 antagonist)
Cc1c(N=NC2=C(O)CC(C)(C)CC2=O)c(=O)n(-c2ccccc2)n1C	DRD3 antagonist -63
CCNC(=O)N(CC)C[C@H]1N[C@@](Cc2ccccc2)(C(=O)OC)[C@H]2C(=O)N(C)C(=O)[C@@H]12	D3 ag 46
COC(=O)[C@@H](NC(=O)NC1CCN(Cc2ccccc2)CC1)C(C)C	DRD3 antagonist -53
Cn1c(=O)[nH]c(=O)c2c1nc(SCCN1CCCCC1)n2CCCc1ccccc1	DRD3 antagonist -68
CC(C)(C)c1ccc(-n2ncc3c2CCCC3NC(=O)CCN2CCCC2=O)cc1 (stereo unspecified)	none (no result: ATXN2 expr inh, HepG2 viability)
CCCN(CCC)C(=O)Cn1c(=O)n(-c2ccc(CC)cc2)c(=O)c2ccc(C(=O)NCCc3ccccc3)cc21	none (no result: DRD3 antagonist)
OCC1(Cc2cccc(Cl)c2)CCCN(Cc2cnn(-c3ccccc3)c2)C1 (stereo unspecified)	TGFb SMAD3 inh inconclusive, DRD3 antagonist -61.9 (no result: ATXN2 expr inh)
CCCOc1ccc(/C=N/NC(=O)CN(c2ccc(OCC)cc2)S(C)(=O)=O)cc1	TGFb SMAD3 inh inconclusive
O=C(NCCN1CCC(n2c(=O)[nH]c3ccccc32)CC1)c1ccccc1C(F)(F)F	DRD3 antagonist -76.8 (no result: TGFb SMAD3 inh, HepG2 viability)
COc1ccccc1NS(=O)(=O)c1cccc(NC(=O)Nc2ccc(Cl)cc2)c1	TGFb SMAD3 inh inconclusive, ATXN viability inconclusive, ATXN2 expr inh inconclusive, HepG2 viability 13µM
COc1ccc(CCn2c(SCCN3CCCCC3)nc3ccccc3c2=O)cc1OC	DRD3 antagonist -103 (no result: ATXN2 expr inh)
COc1ccccc1C(=O)NCCN1CCC(n2c(=O)[nH]c3ccccc32)CC1	none (no result: TGFb SMAD3 inh, HepG2 viability)
